# Experimental data as given in ChEMBL document CHEMBL4513216, “Probing the Open Global Health Chemical Diversity Library for Multistage-Active Starting Points for Next-Generation Antimalarials” (ACS Infect Dis, 2020).
# About 2,100 (3.2%) of roughly 65,000 compounds showed an effect of 50% or more. The median lay at about -52%. The sample holds strong results, similar compounds and a random draw of the others, so the mix is not that of the screen.
# Tested on: Plasmodium falciparum
# Assay: Screen against P. falciparum Asexual Blood Stage (ABS), at 5uM
# Format: functional, Dd2
# Conditions: tested at 5 uM
row,SMILES,INHIBITION [%]
1,Cc1noc(C)c1CC(=O)N1CCCN(Cc2cscn2)CC1,63.9
2,Cc1sc2nc(CCN)nc(N3CCC(N4CCCC4)CC3)c2c1C,84.3
3,O=C(Nc1cccnc1)[C@@H]1C[C@H]2OCC[C@H]2N(Cc2nccs2)C1,-80.7
4,COc1ccccc1C(C)(C)NCc1ccc(C)o1,77.9
5,Cc1cnc(N2CCOC3(CCCN(CC(=O)N(C)C)C3)C2)nc1 (stereo not given),-6.47
6,Cn1cc(CN2C[C@H]3CCC[C@@H](CNc4ncccn4)[C@H]3C2)cn1,-87.3
7,O=C(c1ccoc1)N1CCC2(CC1)C(=O)N(CC1CC1)c1ccccc12,74.7
8,c1ccc(-c2ncc(CN3CCC4(CCNCC4)C3)cn2)cc1,10.6
9,Cc1noc(C)c1CN1C[C@@H]2C[C@H](C(=O)NCC3CC3)N(C)[C@@H]2C1,-8.05
10,Cc1ccc2c(n1)N(CCn1cccn1)CCN(CC1CC1)C2,77.6
11,CCc1c(C)sc2ncnc(N3CC[C@@H](N4CCC(O)CC4)[C@H](O)C3)c12,75.5
12,CC(C)c1cc(N2CCC3(CCN(C)C3)C2)ncn1 (stereo not given),-27.6
13,CN1CCN(Cc2ccccc2CNC(=O)c2ccc(Cl)cc2F)CC1,77.2
14,CS(=O)(=O)CC1(CNc2ccc(C#N)c(C(F)(F)F)c2)CC1,-27
15,CN1CCC2(CCN(C(=O)c3cccnc3)C2)C1 (stereo not given),-11.5
16,CN1CC=C(c2noc(CCC(=O)N3CCOCC3)n2)CC1,-132
17,Fc1ccccc1Sc1ccccc1CNC1=NCCN1,77.4
18,O=C(NC1CC1)[C@H]1CN(Cc2ccccc2)C[C@@H]1C(=O)c1ccccc1,-154
19,Cc1cc(CN2C[C@@H]3COC[C@]3(c3nnc(C)o3)C2)no1,-26.2
20,CCCn1cc(C(=O)NC(C(=O)O)c2ccccc2C(F)(F)F)c(C)n1 (stereo not given),-51.5
21,CS(=O)(=O)CCCNC1(c2cccc(Cl)c2)CCCC1,76
22,Cn1ncc2c(N3CCCC4(CCNC4)C3)nc(C(C)(C)C)nc21 (stereo not given),38.2
23,Cc1c(C(C)NCC2CCCC2)cnn1-c1ccc(F)cc1F (stereo not given),71.9
24,CC[C@H]1CN2CC[C@H]1C[C@@H]2CNC(=O)Nc1ccccc1,-65.9
25,CN(C)C[C@@H]1CN(C2CCN(c3ccccc3Cl)CC2)C[C@@H]1CO,74

row,SMILES,INHIBITION [%]
1,Cc1ccc(C(=O)N[C@H]2CN(CCO)C[C@@H]2C2CC2)cc1Cl,52.2
2,COc1ccc(C(=O)C2CCCN(Cc3cnn(C)c3C)C2)c(OC)c1 (stereo not given),39.5
3,CNC(=O)[C@H]1C[C@@H]2CN(C(=O)c3ccc(C)nc3)C[C@@H]2N1C,-35.1
4,O=C(CCc1nccs1)N1CCC(C(=O)O)(c2ccccc2)CC1,-56.3
5,Cc1cc(C[C@@H]2CCC[C@H]2NCc2cc(C)c(O)c(C)c2)on1,79.9
6,NCC(c1cccnc1)N1CCOCC1 (stereo not given),-122
7,CN1CCN(Cc2ccoc2)Cc2cccnc21,-116
8,CCN1CCCC(CNC(=O)C2(c3cc(C)cc(C)c3)CCC2)C1 (stereo not given),75.8
9,CN(C)CCN(CC1CCCO1)C(=O)Cc1cn2ccccc2n1 (stereo not given),-90.1
10,CO[C@@H]1CCN(c2ncc(F)cn2)[C@@H]2CN(CC3CC3)C[C@@H]21,6.1
11,CCn1cc(NC(=O)N2CCN(C(=O)Oc3ccccc3)CC2)cn1,-56.8
12,Cc1nc(CC(=O)N2CCCC(N(C)Cc3ccccc3)C2)cs1 (stereo not given),-55.85
13,CNCCc1nc2cc(F)ccc2[nH]1,-61.7
14,NCC1Cc2cc(Oc3cc(F)c(CN4CCCC4)c(F)c3)ccc2O1 (stereo not given),77.8
15,CCc1ocnc1C(=O)N1CCC2(CC1)OCC(C)O2 (stereo not given),-79.3
16,COc1cccc(Cn2cc(C3=CCN(CCO)CC3)cn2)c1,54.2
17,CN(C)CCN(C)C(=O)Cn1cccc2cc(-c3ccc(F)cc3)nc1-2,86.8
18,Cn1cc(C2NC3(CCCC3)C(=O)N2CC2CC2)c(=O)n(C)c1=O (stereo not given),-43.9
19,COc1cc(CNCC(O)c2ccccc2F)cc2c1OCO2 (stereo not given),78
20,CC1=N[C@@]2(CC[C@@H]3CN(CC(C)C)C[C@@H]32)C(=O)N1,-40.1
21,Cc1n[nH]c(C)c1CC(=O)N1CCCN(C)C2(CCN(C)CC2)C1,-107
22,CCn1cncc1Cn1ncc2ccccc2c1=O,-114
23,Cc1noc(C)c1CN1CCO[C@H]2CN(C(=O)N3CCCC3)C[C@H]21,-14.9
24,CCOc1ccc(CNCCCn2ccnc2)cc1Cl,87.7
25,Clc1cc(N2CCN3CCCCC3C2)nc2[nH]ccc12 (stereo not given),42.6

row,SMILES,INHIBITION [%]
1,CN(C)C[C@@H]1C[C@@H]2CN(c3ncc(F)cn3)CC[C@@H]2N1C,12.3
2,CC(C)(C)c1nccc(C2(c3ccccc3Cl)CCNCC2)n1,76.1
3,CN(Cc1nc(C2CC2)no1)C(=O)CN1CC(c2ccccc2)CC1=O (stereo not given),-52.4
4,O=C1Nc2ccccc2CC12CCCN2Cc1ccccn1 (stereo not given),-60.5
5,COc1cc(CNCC(C)O)cc(Cl)c1OCc1ccc(C)cc1 (stereo not given),73.9
6,CC(Cc1ccc(Cl)cc1)N(C)C(=O)NCCS(C)(=O)=O (stereo not given),-65.7
7,O=C1[C@H]2CN(Cc3nccs3)C[C@H]2CN1c1cncnc1,-64.4
8,Fc1cccnc1O[C@@H]1CC[C@H]2[C@H]1OCCN2Cc1nccs1,-91.9
9,O=C(C[C@@H]1COC[C@H]2CN(Cc3cccnc3)C[C@@H]12)N1CCCC1,-133
10,Cc1nc(CC(=O)N2CCN(CCOc3ccccc3)CC2)cs1,-22.5
11,Cc1cccc(CN2C(=O)CC[C@H]3[C@@H]2CCN3CC(=O)N(C)C)n1,-71
12,Cc1cc(-c2cnc(N3CCCC3)nc2C(C)C)on1,10.2
13,CC(C)c1nn(C)c(Cl)c1CNCC(O)c1cccc(F)c1 (stereo not given),82.4
14,CN1CCCC(CNS(=O)(=O)N2CCc3ccccc3C2)C1 (stereo not given),77.4
15,CCc1ccc(CN(CCN(C)C)Cc2ccc(C)s2)nc1,91.9
16,Cc1cc(C)nc(-n2nc(C)c3c2NC(=O)CSC3c2cnn(C)c2)n1 (stereo not given),-48.5
17,Cc1cc(N2CCC(NCCOc3ccccc3)CC2)nc(C)n1,75.1
18,COc1ccccc1CCN(C)Cc1nc(N)nc(N(C)C)n1,69.9
19,c1cnc(N2CCC3(CCCN(CC4CC4)C3)CC2)nc1,41.7
20,COc1cccc(CC(C)NCC(=O)Nc2ccccc2C)c1 (stereo not given),-75
21,CC(C)N1CCC2(CC1)NC(=O)c1cc(Br)ccc1-n1nnnc12,-84.6
22,COc1ccc(F)cc1CN1CCC(O)(CN2CCCCC2)C1 (stereo not given),70.9
23,OC[C@@H]1CN2CCN(c3ccccn3)C[C@@H]2[C@H]1c1ccccc1,-7.96
24,Cc1cccc(CN2C[C@H](OCc3ccccn3)[C@H]3COC[C@H]32)n1,-21.3
25,Cc1cc(N2CCC(NC(C)Cc3ccsc3)CC2)nc(C)n1 (stereo not given),85.8

row,SMILES,INHIBITION [%]
1,CC(C)c1cc(C(=O)N2CCN(C)[C@@H]3CS(=O)(=O)C[C@@H]32)no1,-14.6
2,CN1CCN(Cc2ccsc2)Cc2cccnc21,-81
3,CCc1ccc(CN2CCN(C)c3ncccc3C2)o1,-114
4,O=C1N(Cc2ccc(Cl)cc2)CCC12CCCNC2 (stereo not given),85.4
5,Fc1cnc(N2CCCC3(CCN(Cc4cccs4)C3)C2)nc1 (stereo not given),69.4
6,Cc1noc(C)c1C(=O)N1CCOC2(COCCN(C(C)C)C2)C1 (stereo not given),-57.3
7,CCC(O)CN1CCN(C(=O)Cc2nc(-c3ccco3)oc2C)CC1 (stereo not given),-62.9
8,COCc1cncc2c1CCN(Cc1ccccn1)C2,-65.2
9,CC(Cn1cccn1)NCc1csc2c1CCCC2 (stereo not given),39.2
10,O=C(Cc1cccnc1)N1C[C@@H]2CC[C@H]1CN(Cc1ccc(F)cc1)C2,-13.8
11,COCCN1CCN(S(=O)(=O)C2CC2)Cc2cccnc21,-40.8
12,CC(C)(C)c1cc(=O)[nH]c(C2(N)CCCC2)n1,-59.9
13,COc1ccccc1C1(CNCc2ccc(C#N)cc2)CCOCC1,76.6
14,Cc1ccc(N2C[C@@H]3CN(Cc4csc(C)n4)CCO[C@@H]3C2)nn1,-106
15,Fc1cnc(N2CCOC3(CCN(Cc4ccsc4)CC3)C2)nc1,81.6
16,O=C(Cc1ccccc1Cl)N1CCN(CC(O)COCCO)CC1 (stereo not given),58
17,Cc1ccccc1CNCc1cc(Cl)ccc1O,75.4
18,CN1CCC2(COCc3cnc(-c4ccccc4)nc32)C1 (stereo not given),-45
19,CN1CCC(N(C)c2ccccc2CNCc2ccco2)CC1,85.9
20,O=C(Cc1ccccc1)N1CCN(CC(O)c2ccc(F)cc2)CC1 (stereo not given),-118
21,CC[C@H](C)[C@@H](CO)NC(C)Cc1ccc(F)cc1 (stereo not given in full),41.2
22,Cc1cc(N(C)C)nc(N2CCCC2c2cccnc2)n1 (stereo not given),-15.1
23,O=S(=O)(c1cccc(Cl)c1)N1C[C@@H]2CCN[C@@H]2C1,88.1
24,O=C(c1ccncc1)N1C[C@@H]2OCCN(CCN3CCCC3)[C@@H]2C1,-29.2
25,Fc1ccc2[nH]c(C3CCCN3Cc3c[nH]cn3)nc2c1 (stereo not given),81
